Screening data from PubChem BioAssay.
PINK1 expr mod = changes PINK1 expression | AID 624263 | 410,000 compounds, 0.2% hits | Potency, µM (top dose mostly 76.6 µM), inactives show top-dose activation (PINK1 increase), usual class: activators | PINK1 immunofluorescence, high-content cytometry, 24 h; active = well fitted activation curve with a large enough effect; inconclusive = small, poorly fitted or top-dose-only effect; cell line not stated here; note: % of control where 0% means no effect; nearly all actives have a fitted effect of over 65% in size
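PINK1 protein level read as immunofluorescence by microplate cytometer in a fixed, stained stable cell line after 24 h exposure to five compound concentrations, with CCCP as control.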
RORg inh = blocks mouse ROR gamma transcriptional activity | P51450 | Drosophila S2 Gal4-RORgamma UAS-luciferase reporter, 20 h | Potency, µM (titrated, usually from 53.6 µM), inactives show at the top dose activity change, negative = inhibition, most hits filed as inhibitors | 310,000 compounds, 5.4% hits | AID 2551; note: % is set by controls: 0 for no effect and ±100 for the full control effect; nearly all actives have a fitted effect of over 60% in size
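Drosophila S2 cells stably expressing Gal4-DBD/mouse RORγ fusion under metallothionein promoter plus UAS-luciferase; compound 1 h, then 700 uM CuSO4 induction for 20 h at ambient temperature; inhibition read as reduced luminescence.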
ClpP mod = qHTS Assay for Activators of ClpP; AID 651965, 2013; purified B. subtilis ClpP, FRET peptide cleavage, 20 min; Potency, µM (highest dose often 57.5 µM), inactives show at the highest dose activity change, negative = active; 340,000 compounds, 1.9% hits; ATP-dependent Clp protease proteolytic subunit (Bacillus subtilis (strain 168)), P80244; active = well fitted falling curve with a large enough effect; inconclusive = small, poorly fitted or top-dose-only effect; inactive = no such curve, though single readings can be large or run the other way; note: the source files actives as falling curves though it sought activators and does not explain the sign; nearly all actives have a fitted effect of over 65% in size
Target sequence (P80244 whole entry, looked up): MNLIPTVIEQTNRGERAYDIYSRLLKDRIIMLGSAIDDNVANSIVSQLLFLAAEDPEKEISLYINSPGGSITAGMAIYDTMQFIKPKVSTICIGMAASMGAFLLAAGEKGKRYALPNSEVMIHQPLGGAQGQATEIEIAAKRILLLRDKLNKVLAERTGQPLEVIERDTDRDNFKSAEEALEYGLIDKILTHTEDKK
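FRET quenching reversal measured ClpP activation: 10 microg/mL B. subtilis ClpP at pH 8 with the FRET-FV decapeptide, read at 430 nm after 320 nm excitation. The 20-min minus 0-min signal was scaled between DMSO/no-enzyme wells and ADEP (5.8 microM final).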
VP16 counter = inhibits Gal4-VP16 luciferase reporter, ROR gamma counter-screen | Potency, µM (series often up to 53.6 µM), without a hit: top-dose activity, negative = inhibition, hits mostly inhibitors | Drosophila S2 Gal4-VP16 UAS-luciferase, luminescence, 20 h | 310,000 compounds, 3.5% hits;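 note: Gal4-VP16 expression switched on by copper sulfate through the metallothionein promoter; % is set by controls: 0 for no effect and ±100 for the full control effect; nearly all actives have a fitted effect of over 50% in size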
Sfp PPTase inh = blocks B. subtilis Sfp PPTase activity; AID 1490; Q9F4F7; Biochemical Sfp PPTase activity, qHTS; Potency, µM, inactives show largest response in the series, negative = inhibition, actives largely listed as inhibitors; 310,000 compounds, 3.5% hits;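 note: the enzyme is Sfp with the accession as filed and its product quenches rhodamine fluorescence; 0% = enzyme reaction without inhibitor and -100% = no enzyme wells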
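With Hepes-Na pH 7.6 buffer containing 10 mM MgCl2, Sfp (15 nM) modified BHQ-2-YbbR (12.5 uM) using rhodamine-CoA (5 uM). Two reads 30 minutes apart at 525/598 nm yielded each well's rate.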
Epigenetic reg = epigenetic control regulation, reporter derepression | murine LDR cells, GFP reporter derepression, 30 h | 280,000 compounds, 0.2% hits | Potency, µM (doses to about 53.9 µM), without a hit: top-dose GFP activation, hits mostly activators; note: % of control where 0% means no effect; nearly all actives have a fitted effect of over 60% in size
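Derepression of a silenced CMV-GFP reporter in murine LDR cells is scored by enumerating GFP-positive cells with a laser-scanning microplate cytometer after 30 hours of treatment at 37 C.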
* hit, by the source's call; ? = inconclusive; · = no result given; [ ] = dose if it differs, or a comment. The list is not random: actives were taken first. Their share in the collection is about 8.1%. Unless noted, calls come from the whole dose curve; as a rule, active = well fitted curve in the direction sought with a large enough effect; inconclusive = small, poorly fitted or top-dose-only effect, or another doubt; inactive = no such curve, though single readings can be large; an effect the other way counts as inactive or inconclusive. Potency is the fitted concentration of half-maximal effect.

SMILES	PINK1 expr mod	RORg inh	ClpP mod	VP16 counter	Sfp PPTase inh	Epigenetic reg
O=C(NC(=S)Nc1ccccc1N1CCN(C(=O)c2ccccc2)CC1)c1cccs1	3%	-21%	2%	-7%	4%	7%
Cc1ccc(CN2CCN(CC(=O)N/N=C/c3ccccc3F)CC2)cc1	-1%	29%	0%	25%	11%	4%
CCOc1cccc2sc(N(CCCN(C)C)C(=O)c3ccc(S(=O)(=O)N(CC)Cc4ccccc4)cc3)nc12	-2%	?	-2%	22µM*	50µM*	·
O=C(/C=C/c1ccco1)NCC1COc2ccccc2O1 (stereo unspecified)	5%	3%	·	11µM*	?	-3%
Cc1ccc(C)c(-c2csc(N/N=C/c3ccco3)n2)c1	5%	16µM*	·	-13%	1%	2%
COc1cc2nc(NCCc3ccc(Cl)cc3)n3nc(-c4ccccc4)nc3c2cc1OC	0%	·	?	·	·	5%
COCCC(=O)N1CCC(Oc2ccc(C(=O)NCCCC3CCCC3)cc2)CC1	2%	33%	32µM*	2%	9%	·
Cc1cc(NC(=O)C2CCN(S(=O)(=O)c3ccc4[nH]c(=O)oc4c3)CC2)ccc1Br	0%	·	-3%	·	·	1%
N#Cc1ccccc1CSc1ccc(-c2nc3ccccc3[nH]2)cn1	·	?	-21%	-3%[0.365 µM]	4.5µM*	-1%
COCCn1c(-c2ccccc2F)n[nH]c1=S	1%	8%	-1%	-1%	-1%	-1%
CNC[C@H](CC1CCCCC1)NC[C@H](Cc1ccccc1)NCCC12CC3CC(CC(C3)C1)C2	-2%	20µM*	-1%	?	45µM*	·
CC(=O)c1ccc(N2CCN(c3nc4c(S(=O)(=O)c5ccc(C)c(C)c5)nnn4c4ccc(Cl)cc34)CC2)cc1	-1%	·	-4%	·	·	0%
COc1ccc(N2CCN(C(=S)Nc3cccc(C)c3)CC2)cc1	2%[38.3 µM]	?	0%	-2%	14%	0%
CCCCC(=O)NNC(=S)NC(=O)c1ccc([N+](=O)[O-])cc1	-1%	2.5µM*	-2%	11µM*	20µM*	6%
Cc1noc(/C=C/Nc2ccc(F)cc2F)c1[N+](=O)[O-]	-2%	?	·	-6%	13%	?
COc1ccc(-c2nnc3n2N=C(c2ccc(OC)cc2OC)CS3)cc1	·	?	·	-12%	9%	·
COc1ccccc1NC(=O)COc1ccc(/C=N/NC(=O)CSCc2cc(C)cc(C)c2)cc1	3%	-18%	-21%	3%	?	0%
CCCCCC(=O)Nc1cc(N(C)C)nc2ccccc12	1%	3%	28µM*	1%	3%	-1%
CCOc1ccc(Nc2oc(/C=C/c3ccc(OC)c(OC)c3)nc2C#N)cc1	3%	·	?	·	·	32µM*
O=C(NC(=S)NCC1CCCO1)c1ccccc1 (stereo unspecified)	-2%	?	1%	?	-26%	0%
COc1ccc(C)cc1N(C)C(=O)c1c2c(nc3ccccc13)C(=O)N(C1CCCCC1)C2	0%	·	-2%	·	·	0%
COC(=O)C1=CN(CCCN2CCCC2=O)C=C(C(=O)OC)C1c1cccs1	-3%	1%	28µM*	0%	-13%	-1%
Oc1ccc(CNc2ccc(F)cc2)c2cccnc12	1%	11µM*	-2%	?	8%	1%
CC1CCN(CC[S-])CC1.O.O.[Cl][Pt]	0%	·	-3%	·	·	·
COc1ccc(/C=C2\CCc3c2nc2ccccc2c3C(=O)O)cc1OC	1%	8.9µM*	-12%	11µM*	-13%	0%
Cc1ccc(CNC(=O)c2cn(C3CCCC3)c(=O)c3c2c2ccccc2n3C)o1	·	-11%	·	-24%	1.4µM*	8%
Cn1c(N/N=C/c2c[nH]c3ccccc23)nc2ccccc21	-1%	1µM*	-9%	4µM*	-25%	0%
CC(C)(C)CC(=O)NC(=S)NCc1ccccc1	4%	1.1µM*	2%	8.9µM*	17%	-5%
CCOc1ccc2nc(NCCNC(=O)C(C)C)c(C)cc2c1	-2%	0%	16µM*	-1%	13%	-2%
